Records with an inconclusive call do not appear. Activity calls are given as the source filed them. Calls follow the shape of the full dose curve.

The results in this text go back to PubChem BioAssay (NCATS).
Potency is read from the fitted curve at half-maximal effect.

This assay is described as follows: Primary qHTS to identify inhibitors of SARS-CoV-2 cell entry (AID 1645846). Also: nearly all actives have a fitted effect of over 45% in size. The conditions noted are these: SARS-CoV-2 pseudovirus cell entry assay, luminescence; activity change, negative = inhibition: at 57.1 µM (top of the series) unless noted. In short, it runs like this:
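HEK293 cells stably expressing human ACE2, pre-treated 1 h with compound, then infected with MLV particles pseudotyped with Wuhan-Hu-1 spike (C-terminal 19-aa truncation). Luciferase luminescence after 48 h at 37 °C, normalised to spike PP and bald PP.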
For orientation: Quantitative high-throughput screening tests each substance at several concentrations.
`COc1cc(N2CCN(C(C)=O)CC2)ccc1Nc1ncc(Cl)c(Nc2ccc(N3CCN(C(C)=O)CC3)cc2OC)n1`: the activity change, negative = inhibition is -12.2%.

As to `CN(C)C/C=C/C(=O)Nc1cccc(C(=O)Nc2cccc(Nc3ncc(Cl)c(-c4c[nH]c5ccccc45)n3)c2)c1`, the Potency is 3.16 µM (active).

In the case of `NS(=O)(=O)OC[C@@H]1C[C@@H](n2ccc3c(N[C@H]4CCc5ccccc54)ncnc32)C[C@@H]1O`, the activity change, negative = inhibition was -87.9%.

Regarding `COc1cc(C(=O)NC2CCN(C)CC2)c(F)cc1Nc1ncc2c(n1)N(C1CCCC1)CC(F)(F)C(=O)N2C`, the activity change, negative = inhibition is -99.3%.

Turning to `Cc1c(F)cc(C(=O)NC2CC2)cc1-c1c(F)cn2c(C(C)(C)C)nnc2c1F`, the activity change, negative = inhibition amounted to 3.6%.
